Data on 38 molecules can be found in PubChem BioAssay (EPA / NIEHS).

A structure can be active in one record and inactive in another. The source made the active and inactive calls. The calls were made as follows: active = hit-call score of the fitted dose curve at least 0.9, where 1 is the maximum; inactive = score below 0.9.

Read-out in the assay: Collagen IV, COL4A1 (gene 1282)
The experiment in a line: BSK_MyoF_CollagenIV: BioMAP Diversity Plus: MyoF Assay for Collagen IV Biomarker Activity (AID 2284247). Particulars: primary human lung fibroblasts. Here is the method:
BSK_MyoF is a cell-based, multiplexed-readout assay that uses lung fibroblasts, […], with measurements taken at 24 hours after chemical dosing in a microplate: 96-well plate.BSK_MyoF_CollagenIV is an assay component measured in the BSK_MyoF assay. It measures Collagen IV antibody related to regulation of gene expression using ELISA technology.Data from the assay component BSK_MyoF_CollagenIV was analyzed at the endpoint, BSK_MyoF_CollagenIV, in the positive analysis fitting direction relative to DMSO as the negative control and baseline of activity. Using a type of binding reporter, gain or loss-of-signal activity can be used to understand protein changes. To generalize the intended target to other relatable targets, this assay endpoint is annotated to the 'cell adhesion molecules' intended target family, where the subfamily is 'collagen'.
The levels of cell surface (or secreted, indicated by the prefix "s") biomarker endpoints were measured by ELISA. Overt cytotoxicity to cells in confluent adherent cultures (all systems other than the BT system) was assessed by measuring total protein levels using sulforhodamine B (SRB) staining in parallel cultures at the time of biomarker measurements, indicated as SRB endpoints. For proliferation assays for adherent cell types, individual cell types are cultured at sub-confluence and relative cell numbers quantified by SRB staining at time points optimized for each system (48 h: 3C and CASM3C systems; 72 h: BT and HDF3CGF systems; 96 h: SAg system). SRB was performed by staining cells with 0.1% SRB after fixation with 10% TCA and reading wells at 560 nm.Viability and proliferation of PBMC (T cells) was quantified by Alamar Blue reduction for the SAg and BT systems. For PBMC viability (referred to as PBMC Cytotoxicity within the assay endpoint names), cells were plated (75,000/well in a 96-well plate) and then chemical samples added for 1 h before addition of activators, SEB and TSST-1 (20 ng/mL final concentration each). Cells were incubated for 90 h. Then, Alamar Blue (20 uL/well) (Invitrogen, Cat DAL1100) was added for 6 h, and the plates were read with a fluorescence microplate reader at 546/580 nm (excitation/emission). For PBMC proliferation, cells were plated and activated as above but incubated for only 16 h prior to addition of Alamar Blue. Plates were read after 6 h.
For `O=S1(=O)OCC2C(CO1)C1(Cl)C(Cl)=C(Cl)C2(Cl)C1(Cl)Cl` (centres undefined), the outcome was inactive.

Consider `CCOP(=S)(OCC)SCn1nnc2ccccc2c1=O`, for which the outcome was inactive.

On to `C=CC(=O)OCC(F)(F)C(F)F`, for which the AC50 (as a rule, the midpoint of the concentration-response curve, whichever way the signal moves) is 45.7 µM (active) and the result was inactive.

Regarding `O=P(OCC(Br)CBr)(OCC(Br)CBr)OCC(Br)CBr` (centres undefined), the result was inactive.

Regarding `FC(F)(F)C(F)(C(F)(F)F)C(F)(F)C(F)(F)CC1CO1` (centres undefined), the outcome was inactive.

For the molecule `CCOP(=S)(OCC)SCS(=O)(=O)CC`, the result was inactive.

Regarding `CCCCOCCOP(=O)(OCCOCCCC)OCCOCCCC`, the result was inactive.

As to `CC(C)Nc1ccc(Nc2ccccc2)cc1`, the half-maximal activity concentration (AC50) was 20 µM (active).

With `CCCCC(CC)COP(=O)(Oc1ccccc1)Oc1ccccc1` (centres undefined), the AC50 is 3.97 µM (active).

`COC(=O)C(F)(F)C(F)(F)OC(F)(C(F)(F)F)C(F)(F)OC(F)=C(F)F` (centres undefined): the result was inactive.

For the molecule `Cc1ccc2c(c1N)C(=O)c1ccccc1C2=O`, the result was inactive.

For `OCC(F)(F)OC(F)(F)C(F)(F)OC(F)(F)C(F)(F)OC(F)(F)CO`, the outcome was inactive.

Take `N#Cc1cc([N+](=O)[O-])ccc1N`: the outcome was inactive.

For the molecule `O=C(O)C=CC(F)(C(F)(F)F)C(F)(F)F`, the result was inactive.

As for `COP(=O)(O)OC`, the outcome was inactive.

As to `CCCCC(CC)COC(=O)c1c(Br)c(Br)c(Br)c(Br)c1C(=O)OCC(CC)CCCC` (centres undefined), the result was inactive.

Take `CCOP(=S)(NC(C)C)Oc1ccccc1C(=O)OC(C)C` (centres undefined): the outcome was inactive.

For the molecule `N#Cc1c(-c2ccc(Cl)cc2)[nH]c(C(F)(F)F)c1Br`, the result was inactive.

As to `O=C(O)C(F)(OC(F)(F)C(F)(F)C(F)(F)F)C(F)(F)F` (centres undefined), the outcome was inactive.

Turning to `OCC(F)(F)OC(F)(F)C(F)(F)OC(F)(F)CO`, the result was inactive.

`CCOP(=S)(OCC)SCSc1ccc(Cl)cc1`: the concentration at half-maximal activity (AC50) was 0.0408 µM (active).

For `O=S(=O)(F)C(F)(F)C(F)(F)C(F)(F)C(F)(F)C(F)(F)C(F)(F)C(F)(F)C(F)(F)F`, the result was inactive.

As for `c1ccc2c(c1)sc1ccccc12`, the result was inactive.

In the case of `OCC(F)(F)OC(F)(F)C(F)(F)OC(F)(F)C(F)(F)OC(F)(F)F`, the outcome was inactive.

With `COP(N)(=S)OC`, the result was inactive.

For the molecule `Nc1ccc([N+](=O)[O-])cc1Cl`, the outcome was inactive.

Consider `O=c1ssc(Cl)c1Cl`, for which the AC50 is 7.41 µM (active).

For `NC(=O)C(F)(F)C(F)(F)F`, the outcome was inactive.

As for `ClC(Cl)=C(c1ccc(Cl)cc1)c1ccccc1Cl`, the concentration at half-maximal activity (AC50) was 9.38 µM (active).

Turning to `O=C(O)C(F)(F)OC(F)(F)C(F)(F)OC(F)(F)F`, the outcome was inactive.

`CC(Cl)CN(C)C` (centres undefined): the result was inactive.

Consider `O=C(O)C(F)(F)OC(F)(F)C(F)(F)OC(F)(F)C(=O)O`, for which the outcome was inactive.

For the molecule `CC(C)(C)c1ccccc1OP(=O)(Oc1ccccc1)Oc1ccccc1`, the outcome was inactive.

For the molecule `C=CC(=O)OCC(CC)(COC(=O)C=C)COC(=O)C=C`, the AC50 was 2.87 µM (active).

With `Cc1c([N+](=O)[O-])cc2c(c1[N+](=O)[O-])C(C)(C)CC2(C)C`, the half-maximal activity concentration (AC50) was 5.8 µM (active).

As to `O=C(O)C(F)(F)C(F)(F)C(=O)O`, the result was inactive.

With `CC(O)C(F)(F)C(F)(F)F` (centres undefined), the outcome was inactive.

For `CCOP(=S)(S)OCC`, the result was inactive.
